Source: PubChem BioAssay
The source made the active and inactive calls.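 Rule for the calls, unless noted: active = inhibition of the reporter signal at or above 50%; inactive = inhibition below 50%.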

How the values were obtained:
[1] = inhibitors of TNFa-induced NFkB p65 translocation, primary screen, imaging, HUVEC, MLSMR starter and 10KST1 sets (AID 438;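 active = inhibition above 20% together with a positive visual image hit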;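 note: compound added about 3h40 before a 20 min TNFalpha stimulation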;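 for inhibition: signal is the nuclear over cytoplasmic p65 intensity ratio per well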); conditions: HUVEC TNFa-induced p65 nuclear translocation; cell count: measured here: nuclei count (cytotoxicity indicator), at 2.08 µM; inhibition: at 2 µM, stronger effect = higher value, 0% TNFa-plus-vehicle, 100% no-TNFa wells
[2] = reduction of polyQ htt aggregates in cells – imaging, exon1htt(103Q)mCFP cells, high-content imaging, primary screen (AID 483;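 active = visual image review flags a hit and inhibition of aggregation exceeds 20%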;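 note: compound exposure lasted 3 days before fixation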;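 for nuclei count: percent of the per-plate median nuclei count of sample wells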); conditions: exon1htt(103Q)mCFP cell line, aggregate imaging, at 2 µM; inhibition of aggregation: stronger effect = higher value; nuclei count: measured here: cell count, toxicity
[3] = endothelial E-selectin expression blockers – imaging, HUVEC, immunofluorescence, MLSMR starter and 10KST1 sets, primary screen (AID 487;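 active = visually confirmed hit in the image check and inhibition above 20%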;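 for inhibition: signal is fraction of cell area covered by stained E-selectin grains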;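 for nuclei count: 100% = median nuclei count of all wells on the same plate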); conditions: HUVEC TNFalpha-induced E-selectin immunofluorescence imaging, at 2 µM; inhibition: stronger effect = higher value; nuclei count: measured here: cell number, toxicity
[4] = molecular target: Voltage-gated potassium channel subunit beta-2 (Rattus norvegicus) (UniProt P62483); assay: inhibitors of rat Kvbeta2 reductase activity – biochemical, NADPH fluorescence, primary screen (AID 622;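 active = fluorescence slope higher than the sample average by over 3 SD, cut at about -0.22 in these data, passing the limit was not always enough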;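 note: slope of raw intensity against log time taken from 70 to 1610 s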); conditions: recombinant KvBeta, 4-cyanobenzaldehyde reduction, at 10 µM, stronger effect = higher value
[5] = molecular target: Voltage-gated potassium channel subunit beta-2 (Rattus norvegicus) (UniProt P62483); assay: enhancers of rat Kvbeta2 NADPH turnover – biochemical, NADPH fluorescence, primary screen (AID 623;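 active = NADPH fluorescence slope more negative than the mean of all samples by about 3 SD, 99.7% confidence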;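 note: fluorescence intensity change per second fitted from 20 to 320 s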); conditions: Recombinant KvBeta, NADPH fluorescence decrease slope, 10 min; at 10 µM; stronger effect = lower value
[6] = molecular target: Alpha-2C adrenergic receptor (Homo sapiens) (UniProt P18825); assay: compounds altering alpha2C-coupled GIRK flux – cell-based, HEK293 alpha2C/GIRK1/2, thallium flux, primary screen (AID 624;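 active = fluorescence slope after compound addition differing from the mean of all screened samples at 99.7% confidence, in either direction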;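 note: slope of fluorescence ratio to pre-addition baseline per second over 15 to 24 s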); conditions: thallium flux BTC fluorescence, at 10 µM, actives lie on both sides
[7] = blockers of RIG-like receptor reporter activation – cell-based, Sendai virus stimulus, luciferase, 10K MLSCN set, TLR/RLR signaling modifier project, primary screen (AID 602276;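 active = inhibition at or above 50% at 10 µM; inactive = inhibition below 50%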;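 note: firefly luciferase from ISG56 promoter only with Renilla not read in this screen; 0% = Sendai virus plus DMSO and 100% = medium plus DMSO without virus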); conditions: HEK293 RL24 IRF3 luciferase reporter, at 10 µM, stronger effect = higher value
[8] = TLR3 IRF3 reporter activation blockers – cell-based, poly I:C stimulus, luciferase, 10K MLSCN set, primary screen (AID 602277); conditions: HEK293-TLR3 RL24 IRF3 luciferase reporter, at 10 µM, stronger effect = higher value

Chain of Voltage-gated potassium channel subunit beta-2 (Rattus norvegicus) (P62483 whole entry, looked up): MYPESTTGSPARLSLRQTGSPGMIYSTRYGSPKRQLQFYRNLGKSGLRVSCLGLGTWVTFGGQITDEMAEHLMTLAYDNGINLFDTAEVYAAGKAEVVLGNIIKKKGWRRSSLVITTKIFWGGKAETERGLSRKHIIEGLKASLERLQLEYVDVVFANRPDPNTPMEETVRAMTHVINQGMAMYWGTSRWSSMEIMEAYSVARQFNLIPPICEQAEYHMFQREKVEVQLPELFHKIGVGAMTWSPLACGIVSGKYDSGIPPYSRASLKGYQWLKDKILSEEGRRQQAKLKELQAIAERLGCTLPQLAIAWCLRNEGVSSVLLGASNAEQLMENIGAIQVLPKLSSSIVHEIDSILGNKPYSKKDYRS
Chain of Alpha-2C adrenergic receptor (Homo sapiens) (P18825 whole entry, looked up): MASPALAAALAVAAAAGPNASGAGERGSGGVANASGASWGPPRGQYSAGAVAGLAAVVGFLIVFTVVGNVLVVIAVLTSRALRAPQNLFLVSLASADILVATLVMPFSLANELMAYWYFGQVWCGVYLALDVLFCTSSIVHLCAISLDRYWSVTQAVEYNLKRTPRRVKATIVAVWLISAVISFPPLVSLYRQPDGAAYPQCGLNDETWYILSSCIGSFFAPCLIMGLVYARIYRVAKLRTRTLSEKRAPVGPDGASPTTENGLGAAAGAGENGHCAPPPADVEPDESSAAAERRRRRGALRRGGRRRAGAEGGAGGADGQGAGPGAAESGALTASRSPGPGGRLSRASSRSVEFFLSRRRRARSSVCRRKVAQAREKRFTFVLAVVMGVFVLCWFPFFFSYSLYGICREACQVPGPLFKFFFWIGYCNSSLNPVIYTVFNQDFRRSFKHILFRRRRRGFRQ

Row | Structure (SMILES) | cell count [1] | inhibition [1] | inhibition of aggregation [2] | nuclei count [2] | inhibition [3] | nuclei count [3] | fluorescence slope [4] | NADPH fluorescence slope [5] | slope [6] | inhibition [7] | inhibition [8]
1 | CCOC(=O)N1CCN(C(=O)COc2ccc(S(=O)(=O)NC(C)C)cc2)CC1 | 623 | 6.2% (inactive) | -5.3% (inactive) | 110% | 11.5% (inactive) | 115% | -0.548 (inactive) | -3.6e-05 (inactive) | 0.00507 (inactive) | 10.8% (inactive) | 24.1% (inactive)
2 | COc1ccc(C2CC(C(F)(F)F)n3ncc(C(=O)NCc4cccnc4)c3N2)cc1OC (stereo unspecified) | 313 | 0.3% (inactive) | 8.9% (inactive) | 57.1% | 8% (inactive) | 91.9% | -0.388 (inactive) | -3.2e-05 (inactive) | 0.00287 (inactive) | 5.88% (inactive) | 20.9% (inactive)
3 | CCc1ccccc1NC(=O)CSc1ncn[nH]1 | 306 | 9% (inactive) | -8.6% (inactive) | 101% | 40% (inactive) | 102% | -0.397 (inactive) | -1.9e-06 (inactive) | 0.00367 (inactive) | 1.64% (inactive) | 32.7% (inactive)
4 | CCCCC(=O)NCCc1cc2c(C)ccc(C)c2[nH]c1=O | 699 | -1% (inactive) | -22.4% (inactive) | 105% | -13.4% (inactive) | 102% | -0.552 (inactive) | -3.7e-05 (inactive) | 0.00563 (inactive) | 10.6% (inactive) | 22.7% (inactive)
5 | CCN1CCN(CCCNC(=O)C2c3ccccc3C(=O)N(C)C2c2ccc(OC)cc2)CC1 (stereo unspecified) | 567 | 15.4% (inactive) | -1.2% (inactive) | 82.8% | 31.9% (inactive) | 93.8% | -0.504 (inactive) | -1.6e-06 (inactive) | 0.00453 (inactive) | 2.59% (inactive) | 14% (inactive)
6 | COc1ccc(S(=O)(=O)C(C#N)c2nc3ccccc3nc2N2CCCC(C)C2)cc1 (stereo unspecified) | 714 | -5% (inactive) | -12.7% (inactive) | 92.2% | 16% (inactive) | 113% | -0.417 (inactive) | 7.1e-06 (inactive) | 0.00445 (inactive) | 13% (inactive) | 0.928% (inactive)
7 | O=C1CCc2cc(S(=O)(=O)N3CCC(C(=O)Nc4nccs4)CC3)ccc2N1 | 821 | 3.9% (inactive) | -29.1% (inactive) | 105% | -38.5% (inactive) | 102% | -0.593 (inactive) | -4.4e-05 (inactive) | 0.00714 (inactive) | 18.5% (inactive) | 28.2% (inactive)
8 | CN(C)S(=O)(=O)c1ccc(Oc2ccc(S(=O)(=O)N(C)C)cc2)cc1 | 273 | -4.4% (inactive) | -0.5% (inactive) | 89.3% | 8.2% (inactive) | 80.6% | -0.42 (inactive) | 3.1e-05 (inactive) | 0.00921 (inactive) | -5.78% (inactive) | -20.3% (inactive)
9 | Cc1ccc(-c2nc(=S)c3c(n2Cc2ccco2)CCCC3)cc1 | 320 | 1% (inactive) | -7.2% (inactive) | 77.9% | -22.3% (inactive) | 85.5% | -0.485 (inactive) | -0.00017 (inactive) | 0.00678 (inactive) | 16% (inactive) | 27.9% (inactive)
10 | Cc1nnc(SCC(=O)Nc2nccs2)s1 | 501 | -10.8% (inactive) | 12.1% (inactive) | 116% | -0.9% (inactive) | 115% | -0.413 (inactive) | -7.7e-05 (inactive) | 0.00513 (inactive) | -7.71% (inactive) | -7.69% (inactive)
11 | Cc1ccccc1-c1nc(Cc2ccccc2)no1 | 434 | -9.1% (inactive) | 12.9% (inactive) | 87.9% | 31.1% (inactive) | 93.2% | -0.341 (inactive) | -3.8e-05 (inactive) | 0.00721 (inactive) | -43.9% (inactive) | -184% (inactive)
12 | CCCOc1cccc(C(=O)N(Cc2ccco2)C2CCS(=O)(=O)C2)c1 (stereo unspecified) | 378 | 1.7% (inactive) | -7.9% (inactive) | 100% | -94.2% (inactive) | 112% | -0.442 (inactive) | -3.3e-05 (inactive) | 0.00536 (inactive) | 2.23% (inactive) | -2.97% (inactive)
13 | CCOC(=O)N1CCN(C(=O)CSCC(=O)Nc2nc(-c3ccc(OC)cc3)cs2)CC1 | 450 | 2.7% (inactive) | -44% (inactive) | 54% | 41.9% (inactive) | 91.3% | -0.425 (inactive) | -8.7e-05 (inactive) | 0.00636 (inactive) | -14.1% (inactive) | -24.6% (inactive)
14 | COc1ccc(S(=O)(=O)NC(C)C(=O)Nc2cccc(C(C)=O)c2)cc1 (stereo unspecified) | 255 | 2.4% (inactive) | 14.5% (inactive) | 97.3% | -2.9% (inactive) | 62.6% | -0.402 (inactive) | -2.7e-05 (inactive) | 0.00498 (inactive) | 14.3% (inactive) | 15.3% (inactive)
15 | CCc1ccc(C2CC(c3ccccc3)n3ncnc3N2)cc1 (stereo unspecified) | 626 | 1.1% (inactive) | 25.1% (inactive) | 72% | -22.9% (inactive) | 70.6% | -0.586 (inactive) | -3.4e-05 (inactive) | 0.00702 (inactive) | 13.8% (inactive) | 28.3% (inactive)
16 | CC(C)C(c1nnnn1C1CCCC1)N1CCCc2ccccc21 (stereo unspecified) | 706 | -6.9% (inactive) | 5.4% (inactive) | 95.4% | -47.1% (inactive) | 107% | -0.423 (inactive) | -7.3e-05 (inactive) | 0.00444 (inactive) | -17.8% (inactive) | -6.74% (inactive)
17 | CCOC(=O)Nc1ccc2c(c1)N(C(=O)OCCN(C)C)c1ccccc1CC2 | 425 | -7.7% (inactive) | 25.6% (inactive) | 57.1% | -16.3% (inactive) | 75.4% | -0.563 (inactive) | -2.3e-05 (inactive) | 0.00722 (inactive) | 6.83% (inactive) | 30.5% (inactive)
18 | COCCNC(=O)C1CCCN(c2ncccn2)C1 (stereo unspecified) | 648 | 7.5% (inactive) | 5.6% (inactive) | 100% | 98.1% (active) | 76.1% | -0.539 (inactive) | -6.8e-05 (inactive) | 0.00583 (inactive) | 14.2% (inactive) | 20.8% (inactive)
19 | Cc1cc(NC(=O)Cc2cn3ccsc3n2)n(-c2ccccc2)n1 | 823 | -16.9% (inactive) | -16.8% (inactive) | 104% | -23.9% (inactive) | 106% | -0.308 (inactive) | -1.7e-07 (inactive) | 0.00558 (inactive) | 5.91% (inactive) | 5.15% (inactive)
20 | CCCCN(C)C(=O)CS(=O)(=O)Cc1nc(-c2cccc(OC)c2)oc1C | 737 | 1.1% (inactive) | 13.9% (inactive) | 98.3% | -26.7% (inactive) | 115% | -0.518 (inactive) | -3.7e-05 (inactive) | 0.00718 (inactive) | 16.1% (inactive) | 16.3% (inactive)
21 | COc1ccc(S(=O)(=O)N2CCCC2C(=O)Nc2ccc(C)cc2)cc1 (stereo unspecified) | 469 | 42.3% (active) | -25% (inactive) | 130% | -11.9% (inactive) | 73.3% | -0.498 (inactive) | -5.1e-05 (inactive) | 0.00758 (inactive) | 12.2% (inactive) | 7.96% (inactive)
22 | C=CCNS(=O)(=O)c1ccc2nsnc2c1 | 383 | 2.2% (inactive) | 6.3% (inactive) | 89.1% | -33.6% (inactive) | 121% | -0.508 (inactive) | -3.2e-05 (inactive) | 0.0046 (inactive) | -4.18% (inactive) | -2.28% (inactive)
23 | O=C(NCCCNC(=O)c1ccccn1)c1ccccn1 | 711 | -11.9% (inactive) | -10.1% (inactive) | 97.9% | -77.9% (inactive) | 105% | -0.491 (inactive) | -7e-05 (inactive) | 0.00516 (inactive) | 15.1% (inactive) | 20% (inactive)
24 | CCOc1ccc(C(=O)N2CCN(C(=O)c3ccco3)CC2)cc1OCC | 558 | -2.7% (inactive) | -6.8% (inactive) | 111% | 28.1% (inactive) | 93.4% | -0.367 (inactive) | 4.3e-05 (inactive) | 0.00675 (inactive) | 12% (inactive) | 21.2% (inactive)
25 | CCOC(=O)c1cc2c(=O)n3ccccc3nc2n(Cc2ccccc2)c1=N | 913 | 11.3% (inactive) | 19.9% (inactive) | 102% | -109% (inactive) | 117% | -0.364 (inactive) | -2.8e-05 (inactive) | 0.00332 (inactive) | 6.32% (inactive) | 33.2% (inactive)
26 | CCOc1ccc(NC(=O)C2CC(=O)N(CC)C(=Nc3ccc4c(c3)OCO4)S2)cc1 (stereo unspecified) | 356 | -6.2% (inactive) | 12.9% (inactive) | 81.1% | -125% (inactive) | 113% | -0.358 (inactive) | -6.3e-05 (inactive) | 0.00411 (inactive) | -1.73% (inactive) | 1.26% (inactive)
